Neddylation inh – inhibitors of cullin neddylation, primary screen, biochemical, TR-FRET, uHTS, NAE and Ubc12; actives 0.58% (n = 360,000); AID 651699, 2012; inhibition, % at 25 µM; NEDD8-conjugating enzyme Ubc12 (Homo sapiens) + NEDD8-activating enzyme E1 regulatory …; in the data active = inhibition above about 36%
NPR2 activator – human GC-B receptor activators, primary screen, HEK293 GC-B cells, cGMP TR-FRET, EC30 CNP; AID 1920062, 2024; activation, % at 10 µM; actives 0.11% (n = 370,000); 0% at EC30 CNP, 100% saturating CNP;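 active = activation at 10 µM reaching about 35% in either raw or pattern-adjusted values, limit read from the data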
PfGluPho inh – PfG6PD enzyme inhibitors, primary screen, biochemical, fluorescence intensity, uHTS; glucose-6-phosphate dehydrogenase-6-phosphogluconolactonase (Plasmodium falciparum 3D7); PfGluPho enzyme, NADPH resazurin-diaphorase fluorescence; inhibition, % at 20 µM; actives 0.78% (n = 350,000);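 active = inhibition reaching at least a set limit at 20 µM in the primary screen, cut at about 59% in these data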;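 also: 0% = DMSO wells with substrate and 100% = DMSO wells lacking glucose-6-phosphate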
NPR1 activator – GC-A stimulated cGMP production enhancers – HEK293 GC-A cells, cGMP TR-FRET, EC30 ANP, primary screen; actives 0.14% (n = 370,000); 0% at EC30 ANP, 100% saturating ANP; activation, % at 10 µM; AID 1671463, 2021; Atrial natriuretic peptide receptor 1 (Homo sapiens), P16066; in the data active = activation above about 40%
Target sequence (P16066 whole entry, looked up): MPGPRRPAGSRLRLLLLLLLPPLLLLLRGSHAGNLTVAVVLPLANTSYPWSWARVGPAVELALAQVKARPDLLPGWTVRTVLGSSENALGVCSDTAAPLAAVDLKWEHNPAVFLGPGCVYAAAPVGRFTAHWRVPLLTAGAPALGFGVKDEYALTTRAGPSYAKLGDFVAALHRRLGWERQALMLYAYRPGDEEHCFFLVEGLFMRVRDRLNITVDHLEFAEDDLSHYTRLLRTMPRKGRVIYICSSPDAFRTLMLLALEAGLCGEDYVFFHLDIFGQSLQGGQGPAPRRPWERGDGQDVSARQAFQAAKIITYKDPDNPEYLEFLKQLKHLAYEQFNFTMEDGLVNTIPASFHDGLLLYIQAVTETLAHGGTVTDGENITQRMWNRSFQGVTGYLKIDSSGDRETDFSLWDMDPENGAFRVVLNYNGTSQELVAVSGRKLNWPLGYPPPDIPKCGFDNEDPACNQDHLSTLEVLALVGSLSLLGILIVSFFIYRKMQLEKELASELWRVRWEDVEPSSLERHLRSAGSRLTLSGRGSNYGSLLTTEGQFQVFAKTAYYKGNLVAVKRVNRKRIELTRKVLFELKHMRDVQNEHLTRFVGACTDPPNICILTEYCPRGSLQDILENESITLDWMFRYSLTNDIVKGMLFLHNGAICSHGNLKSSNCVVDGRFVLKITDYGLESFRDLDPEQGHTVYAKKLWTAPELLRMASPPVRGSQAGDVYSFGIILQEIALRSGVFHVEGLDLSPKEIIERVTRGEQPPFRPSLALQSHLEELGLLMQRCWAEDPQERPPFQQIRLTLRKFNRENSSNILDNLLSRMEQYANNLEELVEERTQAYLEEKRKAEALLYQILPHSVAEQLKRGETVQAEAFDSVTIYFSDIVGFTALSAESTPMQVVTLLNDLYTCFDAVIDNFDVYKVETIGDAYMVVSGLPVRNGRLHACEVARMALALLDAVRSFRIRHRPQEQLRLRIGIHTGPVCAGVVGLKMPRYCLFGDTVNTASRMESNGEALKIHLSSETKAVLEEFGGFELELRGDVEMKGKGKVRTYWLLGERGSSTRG
APOBEC3A inh – APOBEC3A ssDNA deaminase inhibitors, primary screen, selectivity assay for APOBEC3G inhibitor project, biochemical, FAM/TAMRA oligo cleavage fluorescence | AID 493011, 2011 | actives 0.41% (n = 330,000) | recombinant A3A, FAM/TAMRA ssDNA deamination fluorescence | inhibition, % at 20 µM;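 active = at least 40% inhibition at 20 µM here, with at most 30% in a related deaminase screen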;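 also: plate controls were A3A with DMSO for no effect and wells lacking A3A enzyme for full effect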
APOBEC3G inh – APOBEC3G DNA deaminase inhibitors, primary screen, biochemical, fluorescence, single-stranded DNA substrate, uHTS. recombinant A3G, ssDNA deamination FAM/TAMRA fluorescence. inhibition, % at 20 µM. actives 0.28% (n = 330,000). AID 493012, 2011;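 active = inhibition of at least 40% at 20 µM, with no more than 30% in the related APOBEC3A deaminase screen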;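 also: plate controls were DMSO wells with A3G for no effect and wells lacking A3G enzyme for full effect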
PfG6PD confirm – PfG6PD inhibitors, hit retest, confirmation, biochemical, fluorescence intensity, single concentration; actives 34% (n = 2,400); inhibition, % at 20 µM; recombinant PfGluPho, NADPH-diaphorase-resazurin fluorescence; AID 504753, 2011; shares compounds with PfGluPho inh;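 active = inhibition of at least 50% at 20 µM in any single replicate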;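 also: 0% = DMSO with substrate and 100% = DMSO lacking glucose-6-phosphate substrate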
Diaphorase 10uM – diaphorase inhibitors and chemical oxidizers, confirmation, counter-screen for P. falciparum G6PD inhibitor project, biochemical, fluorescence intensity, 10 µM NADPH; actives 39% (n = 820); AID 504862, 2011; inhibition, % at 20 µM; diaphorase-coupled resazurin reduction, NADPH 10 uM; shares compounds with PfGluPho inh;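 active = average inhibition reaching 50% or more with the compound at 20 µM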;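 also: resorufin red fluorescence formed as diaphorase reduces resazurin using NADPH; 0% = DMSO with enzyme and 100% = DMSO without enzyme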
Diaphorase 30uM – diaphorase inhibitors and chemical oxidizers, confirmation, counter-screen for P. falciparum G6PD inhibitor project, biochemical, fluorescence intensity, 30 µM NADPH | Diaphorase/resazurin coupled assay, resorufin fluorescence | actives 29% (n = 820) | shares compounds with PfGluPho inh | AID 504863, 2011 | inhibition, % at 20 µM;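 active = inhibition averaging 50% or more, tested at 20 µM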;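 also: 0% = DMSO with enzyme and 100% = DMSO wells lacking diaphorase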
An asterisk follows results filed as active; x = not tested or not shown. Most compounds without a hit are left out; they make up all but 2% or so of the library.

SMILES | Neddylation inh | NPR2 activator | PfGluPho inh | NPR1 activator | APOBEC3A inh | APOBEC3G inh | PfG6PD confirm | others
Clc1cccc(-c2nn3c(Cn4cnc5ccccc54)nnc3s2)c1 | -3 | -5 | 62* | -4 | 16 | 36 | 25
NC(=O)CSc1nnc(-c2ccccc2Br)n1-c1cccc(C(F)(F)F)c1 | 2 | 0 | 69* | -7 | 0 | -6 | 59* | Diaphorase 10uM=59*;Diaphorase 30uM=55*
COc1ccc(N)c2c1C(=O)c1ccccc1C2=O | -92 | -8 | -3 | -6 | x | x | x
COC(=O)[C@]12C[C@H](CC(=O)NCc3ccccc3)C(=O)N(Cc3cccc4ccccc34)C1=C[C@H](C(C)(C)C)O[C@@H]2C | x | -7 | x | -5 | x | x | x
C=CCn1c(=O)n2ncnc2c2c3c(sc21)CCCC3 | -1 | 1 | -9 | 17 | x | x | x
CCCCCCC(=O)n1ccc2ccc(-c3ccc4ccn(Cc5ccc(OC)cc5)c4c3)cc21 | x | -12 | x | 2 | x | x | x
Oc1ccc(N2CCN(c3nc(-c4cccs4)nc4ccccc34)CC2)cc1 | -12 | -2 | 60* | -2 | -4 | 6 | 6
CCn1c(NC(=O)c2ccc(F)cc2)c2ccccc2nc1=O | 16 | 3 | 30 | 1 | -2 | -6 | x
CCCCn1c(N)c(N(CC)C(=O)c2ccc(N3CCCC3=O)cc2)c(=O)[nH]c1=O | 2 | 4 | -18 | -1 | 19 | -1 | x
O=C(N=Nc1c(O)[nH]c2ccccc12)c1ccccc1NS(=O)(=O)c1cccs1 | -23 | -1 | 62* | -1 | 0 | -1 | 12
CCOC(=O)Cn1cc(CN2CCS(=O)(=O)N(Cc3ccccc3)C(C(=O)OC)C2)nn1 (stereo unspecified) | x | 1 | x | -1 | x | x | x
Cc1cccc(C(=O)Nc2nnc(S(=O)(=O)N3CCOCC3)s2)c1 | 0 | 0 | 68* | 0 | 1 | 4 | 61* | Diaphorase 10uM=48;Diaphorase 30uM=41
O=C(COc1cccc(C(F)(F)F)c1)N1CCN(c2ccccc2O)CC1 | 1 | -2 | 14 | 0 | -1 | -3 | x
Cc1ccc(C)n1-c1ccc(N(C)C)cc1 | 8 | -11 | 63* | -1 | -6 | -5 | 0
Cc1cccc(/N=C/c2c(O)[nH]c3ccccc23)n1 | 10 | -5 | 65* | 0 | -3 | -8 | 15
COc1cc(CN2CCCC(C(=O)c3ccc4c5c(cccc35)CC4)C2)cc(OC)c1O (stereo unspecified) | 34 | -5 | 74* | -3 | -5 | -6 | 79* | Diaphorase 10uM=16;Diaphorase 30uM=0
O=C(Nc1sc2c(c1C(=O)O)CCCCC2)c1ccccc1F | 25 | 6 | 62* | 0 | -5 | 0 | 40
C#CCOCCOCCOCCNc1nc(N2CCN(C(=O)CCCCCCCCCCNC(=O)[C@H](CCCCN)n3cc(CCO)nn3)CC2)nc(N2CCN(C(=O)CCCCCCCCCCNC(=O)[C@H](CCCCN)n3cc(CCO)nn3)CC2)n1 | -24 | x | 68* | x | -6 | 7 | 23
Cc1ccccc1NC1=C/C(=N\S(=O)(=O)c2ccc(C(=O)O)cc2)c2ccccc2C1=O | -67 | -4 | 78* | 3 | 1 | -5 | 61* | Diaphorase 10uM=59*;Diaphorase 30uM=52*
C=CCSc1nnc(NC(=O)c2ccc(Cl)nc2)s1 | 32 | -3 | 82* | -2 | -3 | -7 | 78* | Diaphorase 10uM=72*;Diaphorase 30uM=49
C=c1[nH]cc(C(C)c2c(C)n(C)c3ccccc23)/c1=C/C (stereo unspecified) | x | -5 | x | -2 | x | x | x
COC(=O)[C@]12C[C@H](CC(=O)N3CCC(c4ccccc4)CC3)C(=O)N(Cc3cccc4ccccc34)C1=C[C@H](COCc1ccccc1)O[C@@H]2C | x | 0 | x | 0 | x | x | x
C=CCNC(=S)NNC(=O)c1ccc([N+](=O)[O-])cc1 | -49 | -3 | 10 | -1 | -5 | -10 | x
COC(=O)CC#C[C@H](C)[C@@H](NS(=O)(=O)c1ccc([N+](=O)[O-])cc1)C(C)(C)C | x | -2 | x | -2 | x | x | x
Oc1cc(CNCc2ccccc2)c(O)cc1CNCc1ccccc1 | 19 | -1 | 70* | -9 | x | x | 49* | Diaphorase 10uM=-6;Diaphorase 30uM=-1
SMILES | Neddylation inh | NPR2 activator | PfGluPho inh | NPR1 activator | APOBEC3A inh | APOBEC3G inh | PfG6PD confirm | others
NNC(=O)CNC(=O)Nc1n[nH]c(=S)s1 | -3 | 1 | x | 2 | x | x | x
CN1CCSc2ccc(C(=O)NCc3cccc(F)c3)cc21 | 36 | -1 | 69* | 0 | -6 | -7 | -20
O=C(Nc1ccccn1)C(=O)Nc1ccccn1 | 0 | 4 | 0 | -3 | -5 | 10 | x
CC(CCc1ccccc1)NC(=O)/C=C/c1ccccc1 (stereo unspecified) | -11 | -6 | 1 | -1 | 5 | 7 | x
CCOC(=O)c1sc2nc(N3CCOCC3)c3c(c2c1N)CCCC3 | x | 6 | 11 | 6 | -8 | -8 | x
CCc1nc(SCC(=O)c2ccccc2)c2c(=O)n(C)c(=O)n(C)c2n1 | -11 | 2 | 58 | 2 | 4 | 1 | x
COc1cccc(/C=N/Nc2nc3ccccc3[nH]2)c1OC | 24 | 0 | 13 | 3 | 2 | -5 | x
CCOC(=O)CC[C@@H]1CC[C@]2(CCCN(S(=O)(=O)c3ccccc3)C2)O1 | x | -8 | x | 0 | x | x | x

Compound activity (PubChem)
